# Reference: PubChem BioAssay
# Results filed as inconclusive are left out. The source made the active and inactive calls.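 Rule for the calls, unless noted: active = viability increase at or above a cutoff of the median across tested compounds plus 3 SD (cut at about 8.5% in these data, passing the limit was not always enough); inconclusive = some gains above the cutoff, reason not given; inactive = the rest.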
# Columns and labels:
# [1] = Her2 expression decrease, cell viability multiplex – SKBR3 breast tumor cells, AlphaScreen, ATP viability, primary screen (AID 461;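 active = Her2 level under about 52% in both replicate screens, with viability over 70% of control, limit read from the data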;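 for Her2 level: lower value means less Her2 protein in the cells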;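 for viability: percent of carrier control wells set as 100% viability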); settings: SKBR3 Her2 protein level, 18-24 h, measured here: SKBR3 viability, ATP luminescence, at 10 µM
# [2] = molecular target: Receptor tyrosine-protein kinase erbB-2 (Homo sapiens) (UniProt P04626); experiment: as above; settings: 18-24 h, at 10 µM, stronger effect = lower value
# [3] = reduced viability of SK-BR-3 breast cancer cells – cell-based, 24 h, human, pilot screen (AID 572;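 active = viability at or below 10% of carrier control in both of two separate runs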;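 note: compound exposure lasted between 18 and 24 h rather than exactly 24 h; 100% = carrier-treated control wells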); settings: SK-BR-3 viability, CellTiter-Glo luminescence, at 10 µM, stronger effect = lower value
# [4] = HUVEC growth inhibition – cell-based, human, primary screen (AID 575;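 active = viability at or below 30% in both replicate assays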;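 note: 100% = median of untreated cell wells with 0.1% DMSO on each plate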); settings: HUVEC proliferation, CellTiter-Glo luminescence, 72 h; at 10 µM; stronger effect = lower value
# [5] = H69AR cell proliferation blockers – human, duplicate replicates, primary screen (AID 580;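 active = viability at or under a set limit in both replicates, limit being median viability minus 3 SD, cut at about 48% in these data, passing the limit was not always enough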;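 note: 100% = mean luminescence of untreated wells and 0% = no signal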); settings: H69AR lung tumor cells viability, ATP luminescence, 72 h; at 10 µM; stronger effect = lower value
# [6] = MRP1 drug-resistance reversers in H69AR cells – cell-based, doxorubicin co-treatment, pilot screen (AID 601;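 active = viability loss from added drug above about 55%, and viability with drug at most 40%, in both replicates, limit read from the data, passing the limit was not always enough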); settings: CellTiter-Glo, 72 h, at 10 µM; for differential viability (reversal): stronger effect = higher value
# [7] = yeast transport mutant growth inhibition pilot in 384-well plates, post-Golgi transport modulator project (AID 636; in the data active = inhibition above about 31%); settings: absorbance 615 nm, about 18 h, stronger effect = higher value
# [8] = growth suppression of yeast trafficking mutant, preliminary HTS, modulators of trafficking downstream of Golgi apparatus project, 1536-format plate, OD 615 nm (AID 637; in the data active = inhibition above about 30%); settings: yeast transport mutant growth, absorbance 615 nm, 18 h; stronger effect = higher value
# [9] = S. cerevisiae growth inhibition in permissive medium (OD615), pilot counter-assay for S. cerevisiae lifespan shortening project, permissive growth control (AID 705;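 active = growth inhibition above 25% in both replicates, a cutoff set 3 SD above the mean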); settings: OD615, 24 h, at 10 µM, stronger effect = higher value
# [10] = S. cerevisiae growth inhibition in restrictive medium, OD615, pilot screen, restrictive growth control, yeast lifespan reduction project (AID 706;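 active = growth inhibition above a set limit, 3 SD over mean compound inhibition, in both replicates, cut at about 43% in these data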;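 note: modified DeaD lifespan yeast strain shifted to restrictive glucose medium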); settings: OD615, 48 h, at 10 µM, stronger effect = higher value
# [11] = doxorubicin toxicity protection in MRP-1 cells – H69AR cells, CellTiter-Glo, duplicate, MRP-1 activator project, pilot screen (AID 807); settings: H69AR viability with doxorubicin, CellTiter-Glo luminescence; at 10 µM; stronger effect = higher value;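 note: compound pretreatment 18-22 h then 72 h combined with doxorubicin; 0% = doxorubicin alone and 100% = vehicle without doxorubicin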
# [12] = viability of HCT116 without oncogenic beta-catenin – human colon tumor cells, pilot screen (AID 823;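 active = cell viability at or below a set limit in both duplicate runs, the limit being the all-compound median minus 4 SD, cut at about 23% in these data, passing the limit was not always enough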;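 note: 0% = wells killed by 20 µM Hyamine and 100% = untreated DMSO cell wells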); settings: HCT116 beta-catenin knockout viability, CellTiter-Glo, 60 h; at 10 µM; stronger effect = lower value
# [13] = viability of PTEN-null HCT116 cells – cell-based, HCT116 clonal line, CellTiter-Glo, pilot screen (AID 824;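 active = viability at or below 27.92% in each of two runs, the all-compound median minus 4 SD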;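 note: 0% = 20 µM Hyamine control and 100% = vehicle cell control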); settings: HCT116 PTEN-deleted viability, 60 h, at 10 µM, stronger effect = lower value
# [14] = RAM pathway blockade in budding yeast – dse1pr::URA3 reporter, 5-FOA selection, pilot screen (AID 869;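 active = inhibition over a set limit, the all-compound mean plus 3 SD, in both replicate runs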;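 note: 0% = DMSO wells with no growth and 100% = 10 µM 1-NA-PP1 with full growth; RAM network block rescues cells from 5-FOA so hits raise OD615 growth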); settings: S. cerevisiae dse1pr::URA3 5-FOA growth, OD615, 2 d; at 10 µM; stronger effect = higher value; strain carries analog-sensitive mutant Cbk1 kinase
# [15] = RAM signaling pathway blockade in yeast – S. cerevisiae, Pdr1DBD-CYC8 efflux-inhibited sensitized strain, primary screen (AID 1298;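 active = RAM network inhibition above 8.4% in each of two replicates, 3 SD over the compound average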;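 note: 0% = DMSO untreated cells without growth and 100% = 10 µM 1-NA-PP1 full growth; higher means more yeast growth rescued from 5-FOA killing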); settings: S. cerevisiae cbk1-as DSE1-URA3 strain, 5-FOA growth OD615, 2 d; at 50 µM; stronger effect = higher value
# [16] = H69AR cells + 2 uM doxorubicin, measured here: viability with 2 uM doxorubicin, stronger effect = lower value
# [17] = H69AR cells, compound alone cytotoxicity
# Receptor tyrosine-protein kinase erbB-2 (Homo sapiens), sequence (P04626 whole entry, looked up): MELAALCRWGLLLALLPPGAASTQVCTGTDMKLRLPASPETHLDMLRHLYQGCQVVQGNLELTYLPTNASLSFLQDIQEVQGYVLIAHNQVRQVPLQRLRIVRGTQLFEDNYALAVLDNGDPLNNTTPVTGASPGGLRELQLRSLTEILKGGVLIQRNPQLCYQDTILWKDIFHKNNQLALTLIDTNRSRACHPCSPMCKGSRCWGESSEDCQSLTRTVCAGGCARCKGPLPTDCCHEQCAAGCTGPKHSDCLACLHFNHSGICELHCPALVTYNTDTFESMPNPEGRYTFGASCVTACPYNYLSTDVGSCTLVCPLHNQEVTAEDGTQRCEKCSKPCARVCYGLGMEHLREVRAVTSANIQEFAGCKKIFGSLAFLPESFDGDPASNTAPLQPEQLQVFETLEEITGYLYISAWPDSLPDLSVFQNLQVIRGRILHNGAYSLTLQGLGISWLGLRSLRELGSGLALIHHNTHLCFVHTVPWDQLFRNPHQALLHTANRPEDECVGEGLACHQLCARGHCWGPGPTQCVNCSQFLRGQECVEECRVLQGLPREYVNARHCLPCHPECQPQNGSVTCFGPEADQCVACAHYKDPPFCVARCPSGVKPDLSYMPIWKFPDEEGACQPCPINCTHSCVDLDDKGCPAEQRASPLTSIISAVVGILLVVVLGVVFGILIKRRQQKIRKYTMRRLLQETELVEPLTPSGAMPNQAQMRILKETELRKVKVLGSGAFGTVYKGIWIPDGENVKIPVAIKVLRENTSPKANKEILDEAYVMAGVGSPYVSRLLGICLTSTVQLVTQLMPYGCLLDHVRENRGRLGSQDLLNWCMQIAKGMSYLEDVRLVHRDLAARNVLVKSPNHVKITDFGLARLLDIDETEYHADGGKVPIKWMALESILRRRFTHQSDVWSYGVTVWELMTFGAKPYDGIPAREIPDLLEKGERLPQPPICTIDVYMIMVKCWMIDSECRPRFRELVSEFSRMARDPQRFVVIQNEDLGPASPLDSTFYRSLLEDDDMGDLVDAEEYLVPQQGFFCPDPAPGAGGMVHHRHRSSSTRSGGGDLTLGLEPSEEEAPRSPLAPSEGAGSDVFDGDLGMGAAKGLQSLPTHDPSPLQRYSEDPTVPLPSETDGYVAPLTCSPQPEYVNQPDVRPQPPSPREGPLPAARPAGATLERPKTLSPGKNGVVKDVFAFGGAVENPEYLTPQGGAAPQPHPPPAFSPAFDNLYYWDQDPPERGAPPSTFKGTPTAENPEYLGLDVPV
Compound,viability [1] [%],Her2 level [2],viability [3],viability [4],viability [5],differential viability (reversal) ([6]; H69AR cells + 2 uM doxorubicin),"viability [6, 16] [%]","viability [6, 17] [%]",inhibition [7],inhibition [8],growth inhibition [9],growth inhibition [10],viability increase [11],viability [12],viability [13],inhibition [14],RAM network inhibition [15]
COc1ccccc1N1CCN(C(=O)N2CCOCC2)CC1,107,87% (inactive),107% (inactive),86.9% (inactive),73.8% (inactive),-9.12% (inactive),82.9,73.8,-1.95% (inactive),-5.57% (inactive),-17.3% (inactive),-6.65% (inactive),-1.74% (inactive),95.9% (inactive),96.8% (inactive),1.06% (inactive),0.62% (inactive)
COc1ccc(C2C(C(C)=O)=C(C)N=c3s/c(=C/c4ccc5c(c4)OCO5)c(=O)n32)cc1 (stereo not drawn),85,97.5% (inactive),85% (inactive),91.7% (inactive),112% (inactive),17.7% (inactive),94.4,112,-7.81% (inactive),-3.49% (inactive),-11.4% (inactive),-17.4% (inactive),3.84% (inactive),90.1% (inactive),83.9% (inactive),0.93% (inactive),-0.74% (inactive)
CC1Cc2ccccc2N1C(=O)C12CCC(C)(C(=O)C1)C2(C)C (stereo not drawn),136,123% (inactive),136% (inactive),92.6% (inactive),82.1% (inactive),7.82% (inactive),74.3,82.1,-5.47% (inactive),-4.84% (inactive),-23.2% (inactive),-14.9% (inactive),-0.66% (inactive),85% (inactive),89.9% (inactive),0.8% (inactive),6.06% (inactive)
CC(C)Cc1nnc(NS(=O)(=O)c2ccc(Cl)cc2)s1,91.5,98% (inactive),91.5% (inactive),90.1% (inactive),90% (inactive),-4.72% (inactive),94.7,90,-4.53% (inactive),-0.5% (inactive),-22.6% (inactive),3.6% (inactive),2.68% (inactive),99.2% (inactive),96.7% (inactive),1.43% (inactive),4.53% (inactive)
CCCCC(=O)NCCc1cc2c(C)ccc(C)c2[nH]c1=O,101,95% (inactive),101% (inactive),119% (inactive),85.1% (inactive),1.76% (inactive),83.4,85.1,-5.07% (inactive),1.67% (inactive),-2.27% (inactive),-13.3% (inactive),0.28% (inactive),109% (inactive),106% (inactive),1.61% (inactive),0.32% (inactive)
Clc1cccc(N2CCN(Cc3nc(-c4ccccc4)no3)CC2)c1,90.5,96% (inactive),90.5% (inactive),109% (inactive),91.3% (inactive),-4.04% (inactive),95.4,91.3,0.53% (inactive),-6.5% (inactive),3.02% (inactive),0.865% (inactive),-2.61% (inactive),91.5% (inactive),90% (inactive),-1.2% (inactive),4.99% (inactive)
O=C(OCn1nnc2ccccc2c1=O)c1cc2ccccc2o1,88,106% (inactive),88% (inactive),94.6% (inactive),91.7% (inactive),-23.7% (inactive),115,91.7,-5.47% (inactive),-8.5% (inactive),3.37% (inactive),-2.58% (inactive),1.18% (inactive),99.5% (inactive),104% (inactive),3.96% (inactive),7.11% (inactive)
COc1ccc(CNC(=O)c2nnn(Cc3ccc(OC)cc3)c2N)cc1,89.5,101% (inactive),89.5% (inactive),77.5% (inactive),86.5% (inactive),-1.82% (inactive),88.3,86.5,-2.69% (inactive),3.17% (inactive),-3.35% (inactive),-1.51% (inactive),-3.08% (inactive),91% (inactive),85.4% (inactive),1.69% (inactive),2.66% (inactive)
O=C1c2ccccc2C(Nc2ccc3c(c2)OCO3)N1Cc1ccc2c(c1)OCO2 (stereo not drawn),86,81.5% (inactive),86% (inactive),50% (inactive),83.4% (inactive),-3.75% (inactive),87.1,83.4,-0.27% (inactive),1.83% (inactive),-0.885% (inactive),-1.48% (inactive),-0.78% (inactive),76.8% (inactive),70.1% (inactive),1.67% (inactive),4.17% (inactive)
